HDAC3 inh = inhibitors of human histone deacetylase 3. recombinant HDAC3, fluorogenic peptide/trypsin coupled, fluorescence. inhibition, % at 8.3 µM. hit rate 0.15% among 320,000; in the data active = inhibition above about 26%, passing the limit was not always enough
PKA-R2B activ = activators of human PKA-R2B complex. P22694+P31323. PKA-R2B holoenzyme dissociation, Cy5-IP20 fluorescence polarization; R2B truncated from residue 108, S112A mutant; 0% DMSO only, 100% 113 µM cGMP. AID 504700. activation, % at 11.4 µM. hit rate 0.079% among 340,000;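 active = activation above a cutoff set at the mean over all compounds plus 3 SD, cut at about 18% in these data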;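 note: higher means more holoenzyme dissociation and a rise in polarization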
Rtt109 Vps75 = C. albicans Rtt109 histone acetyltransferase inhibition | purified Rtt109/Vps75, ThioGlo CoA-SH fluorescence, 4 h | inhibition, % at 34.9 µM | hit rate 0.16% among 330,000;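 active = inhibition of at least 50% in every replicate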
Target sequence (Q5AAJ8 whole entry, looked up): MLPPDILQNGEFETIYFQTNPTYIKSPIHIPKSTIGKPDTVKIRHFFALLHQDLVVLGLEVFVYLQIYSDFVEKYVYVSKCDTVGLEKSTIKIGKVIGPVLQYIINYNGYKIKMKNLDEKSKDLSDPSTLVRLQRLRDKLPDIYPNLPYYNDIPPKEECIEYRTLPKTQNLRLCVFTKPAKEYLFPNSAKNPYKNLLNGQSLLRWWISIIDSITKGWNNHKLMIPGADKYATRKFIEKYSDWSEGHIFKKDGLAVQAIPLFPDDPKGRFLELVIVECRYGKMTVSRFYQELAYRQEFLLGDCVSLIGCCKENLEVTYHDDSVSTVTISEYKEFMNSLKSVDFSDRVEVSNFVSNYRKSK
PKA-R1A act = activates the PKA-R1A holoenzyme complex; P00514+P68181; PKA-R1A dissociation, Cy5-IP20 fluorescence polarization; scaled: DMSO 0%, 113 µM cGMP 100%; activation, % at 11.4 µM; hit rate 0.083% among 340,000;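 active = percent activation above the mean of all tested compounds plus 3 SD, cut at about 19% in these data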;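 note: higher means more PKAc released from R1A so a rise in polarization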
Large screens that a line does not name were inactive. Most compounds without a hit are left out; they make up all but 0.43% or so of the library.

Cc1oc2ccc(OCc3cccc(Cl)c3)cc2c1C(=O)O	none
Nc1ccccc1NC(=O)c1ccccc1	HDAC3 inh 74.9
CCCc1cc(=O)[nH]c(SCC(=O)Nc2ccc(N3CCCCC3)cc2)n1	none
CC(C)CN(C(=O)COC(=O)/C=C/c1cccs1)c1c(N)n(Cc2ccccc2)c(=O)[nH]c1=O	none
CC(C)(C)c1sc(N)nc1-c1ccccc1	HDAC3 inh inconclusive
O=C(NN1C(=O)/C(=C/C=C/c2ccco2)SC1=S)c1ccccc1O	Rtt109 Vps75 70.0
O=C1OC(c2ccccc2)=N/C1=C\C=C\c1ccco1	HDAC3 inh 41.4
Nc1ncnc(Nc2cccc(F)c2)n1	none
COc1cccc(C(=O)OCC(=O)NC2CCCc3ccccc32)c1O (stereo not drawn)	none (no result: HDAC3 inh)
COc1ccc(Cc2nnc(NC(=O)CS(=O)(=O)c3ccccc3)s2)cc1OC	none
CC(NC(=O)Cc1ccccc1)c1ccc(F)cc1 (stereo not drawn)	none
COc1ccc(OC)c(C2CC(=O)N3CN(c4ccccc4)CSC3=C2C#N)c1 (stereo not drawn)	HDAC3 inh 53.7
COc1ccc(CNC(=O)c2nn(-c3ccccc3)cc2OC)cc1	none
CC(NC1c2ccccc2-c2ccccc21)c1ccccc1 (stereo not drawn)	none
CC[n+]1c(/C=C/C=C/N(C(C)=O)c2ccccc2)sc2cc(OC)ccc21	HDAC3 inh 45.2 (no result: PKA-R2B activ, Rtt109 Vps75, PKA-R1A act)
O=C(CCN1Cc2ccccc2C1)c1ccc2c(c1)OCCO2	Rtt109 Vps75 100.0 (no result: HDAC3 inh)
Cc1cc2oc(=O)cc(CSc3nc(N)cc(N)n3)c2cc1C(C)C	none
COc1ccc(N2CSC3=C(C#N)C(c4cccc(OC)c4OC)CC(=O)N3C2)cc1 (stereo not drawn)	HDAC3 inh 55.9
Cc1ccc(-c2nc(N)n(C(=O)c3ccco3)n2)cc1	none
COc1ccccc1NC(=O)CSC(N)=O	HDAC3 inh 63.1, Rtt109 Vps75 135.0
CCOC(=O)N1CCN(C(=O)/C(=C\c2ccc(SC)cc2)NC(=O)c2ccccc2)CC1	none (no result: HDAC3 inh)
COc1ccc(C(=O)n2nc(-c3ccccc3)nc2N)cc1OC	HDAC3 inh 61.7
COc1ccc(C(=O)n2nc(-c3ccc(OC)cc3)nc2N)cc1	HDAC3 inh 58.7
O=C(Oc1cc(=O)n2ccccc2n1)c1ccccc1	HDAC3 inh 38.2
COc1ccc(C2CC(=O)N3CN(c4ccccc4F)CSC3=C2C#N)cc1OC (stereo not drawn)	none
CCOC(=O)c1c(C)[nH]c(C2=NNC(=NC3CC3)SC2)c1C	Rtt109 Vps75 70.7
Cc1c(CNCC(C)c2ccccc2)c(C(=O)O)c(C)n1Cc1ccccc1 (stereo not drawn)	HDAC3 inh inconclusive
CC(=O)N1CC(=O)N=C1SCC(=O)Nc1nc(-c2ccccc2)c(-c2ccccc2)s1	HDAC3 inh 28.5
Cc1ccc(NC(=O)CSc2nnc(C3CC3)n2C)cc1S(=O)(=O)N1CCCCC1	none
CCCCCCCc1c(O)nc(SCCN2CCOCC2)[nH]c1=O	none
Cc1ccc(S(=O)(=O)N2CCOCC2)cc1C(=O)OCC(=O)c1c(N)n(C)c(=O)n(C)c1=O	none
O=C1NC(Cc2ccc(O)cc2)c2nc3ccc(Br)cc3c(=O)n2-c2ncccc21 (stereo not drawn)	none (no result: HDAC3 inh, Rtt109 Vps75)
N#Cc1c(Nc2ccccc2Cl)s[nH]c1=O	Rtt109 Vps75 109.2
N#Cc1c(N)sc2c1CCN(CCc1ccccc1)C2	none
COc1ccc(C(=O)Nc2cc(OC)c(NC(=O)c3ccco3)cc2OC)cc1	Rtt109 Vps75 57.3
Cc1cc(NC(=O)CN2C(=O)CC(c3ccco3)Sc3ccccc32)no1 (stereo not drawn)	HDAC3 inh 41.1
Cn1c(=O)c([N+](=O)[O-])c(-n2cnc3ccccc32)c2ccccc21	none (no result: PKA-R2B activ, PKA-R1A act)
O=C(Nc1ccc(N2CCN(C(=O)c3ccco3)CC2)c(Cl)c1)c1cccs1	none
N#Cc1c(Nc2ccccc2)s[nH]c1=O	Rtt109 Vps75 110.6
COc1ccc(NS(=O)(=O)c2cccc(C(=O)O)c2)cc1S(=O)(=O)N1CCCCC1	none
COc1ccc(-c2nc(N)n(C(=O)c3ccc(C)cc3)n2)cc1	HDAC3 inh 32.0
COc1ccc(C2CC(=O)N3CN(c4ccc(C)c(Cl)c4)CSC3=C2C#N)cc1 (stereo not drawn)	HDAC3 inh 51.2
CC(C)Cn1c(N)c(C(=O)COC(=O)c2cc(S(=O)(=O)N3CCOCC3)ccc2Br)c(=O)n(C)c1=O	HDAC3 inh 33.6

From PubChem BioAssay
